# Rows were chosen to be rich in hits. Some 0.92% of all compounds tested hit in one or more screens of this group.
# APE1 inh-1: blocks human APE1 abasic DNA cleavage; P27695; recombinant APE1, TAMRA/BHQ-2 abasic DNA cleavage fluorescence; Potency, µM (top dose mostly 65.8 µM), for inactives: at the highest dose activity change, negative = inhibition, most hits filed as inhibitors; actives 0.35% (n = 350,000);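 further: plate controls were vehicle for no effect and reference inhibitor for full effect; nearly all actives have a fitted effect of over 55% in size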
#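 Activity was derived from the fluorescence gain between first and third kinetic reads (60 s intervals, ex 525/em 598 nm) after 50 nM THF-abasic TAMRA/BHQ-2 duplex was added to 0.75 nM APE1 preincubated 15 min with compound.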
# WRN helicase inh-1: blocks human WRN helicase; Potency, µM (series often up to 114 µM), for the others: at the highest dose activity change, negative = inhibition, actives largely listed as inhibitors; Q14191; WRN helicase unwinding, fluorescent forked duplex, kinetic; actives 0.46% (n = 360,000); further: on the % scale 0 is the no-effect control and ±100 the full control effect; nearly all actives have a fitted effect of over 55% in size
#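 Kinetic red-fluorescence monitoring (525/598 nm) tracks WRN helicase activity after 100 nM fluorophore-quencher forked duplex and 2 mM ATP are added to 20 nM enzyme pretreated 15 min at room temperature with compound.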
# BLM helicase inh-1: blocks DNA unwinding by human BLM helicase; AID 2528; recombinant BLM DNA unwinding, fluorescence dequenching; actives 0.2% (n = 350,000); Potency, µM (top dose mostly 56.1 µM), for the others: top-dose activity change, negative = inhibition, most hits filed as inhibitors; P54132;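 further: plate controls were vehicle for no effect and no enzyme for full effect; nearly all actives have a fitted effect of over 35% in size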
# L3MBTL1 inh: L3MBTL1 (human) inhibition. Q9Y468. AlphaScreen L3MBTL1–H3K9me1 peptide binding. Potency, µM (highest dose often 57.1 µM), inactives show at the highest dose activity, negative = inhibition, hits mostly inhibitors. actives 0.66% (n = 230,000). AID 485360; further: on the % scale 0 is the no-effect control and ±100 the full control effect; nearly all actives have a fitted effect of over 60% in size
#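 AlphaScreen assay: L3MBTL1 (50 nM final) was preincubated 30 min at room temperature with biotinylated H3(1-15)K9me1 peptide (75 nM final), then 30 min with library compounds; streptavidin donor and nickel chelate acceptor beads (10 ug/mL final) added, 30 min dark.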
# RECQ1 inh-1: RECQ1 (human) helicase inhibition. Potency, µM (titrated, usually from 57.3 µM), without a hit: top-dose activity, negative = inhibition, actives largely listed as inhibitors. actives 0.54% (n = 240,000). RECQ1 DNA unwinding, red fluorescence kinetic read. AID 2549;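 further: plate controls were vehicle for no effect and no enzyme for full effect; nearly all actives have a fitted effect of over 30% in size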
#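 50 nM RECQ1T1 preincubated 15 min with compound in Tris pH 8.0 buffer with MgCl2, DTT, Tween-20 and 2.5 ug/ml poly(dI-dC); started with 200 nM TAMRA/BHQ-2 forked duplex and 2 mM ATP. Unwinding read as fluorescence (525/598 nm), two reads 2 h apart.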
# APE1 dye cs: DNA dye displacement counter-screen activity | actives 7% (n = 480) | DNA fluorescent dye displacement counterscreen, fluorescence | Potency, µM (top dose mostly 28.5 µM), without a hit: at the top dose activity change, negative = inhibition, hits mostly inhibitors | shares compounds with APE1 inh-1;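 further: loss of thiazole orange fluorescence as the dye is displaced from duplex DNA; 0% = ThO with dsDNA and no compound and -100% = ThO without dsDNA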
# EndoIV counter: counter-screen for APE1 inhibitors: inhibitors of E. coli endonuclease IV | shares compounds with APE1 inh-1 | E. coli Endo IV, fluorogenic AP-site DNA cleavage | Potency, µM (top dose mostly 27.1 µM), inactives show at the top dose activity change, negative = inhibition, actives largely listed as inhibitors | actives 4% (n = 560);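 further: plate controls were uninhibited enzyme wells for no effect and no enzyme buffer wells for full effect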
# APE1 inh-2: APE1 (human) endonuclease inhibition, confirmation. shares compounds with APE1 inh-1. purified APE1, fluorogenic abasic-site DNA cleavage. Potency, µM (series often up to 57.1 µM), for inactives: top-dose activity change, negative = inhibition, most hits filed as inhibitors. actives 44% (n = 750). AID 2572; further: on the % scale 0 is the no-effect control and ±100 the full control effect; nearly all actives have a fitted effect of over 30% in size
# APE1 FP: compounds that displace a DNA probe from human APE1 | APE1 binding to TAMRA-labelled double-stranded DNA, fluorescence polarization displacement | Potency, µM (top dose mostly 28.5 µM), without a hit: top-dose activity, negative = inhibition, usual class: inhibitors | AID 2573 | actives 7% (n = 480) | shares compounds with APE1 inh-1; further: on the % scale 0 is the no-effect control and ±100 the full control effect
# BLM inh: confirmation of inhibitors of human Bloom syndrome helicase BLM; actives 40% (n = 220); shares compounds with BLM helicase inh-1; AID 2585; BLM DNA unwinding, fluorescence quenching, biochemical; Potency, µM, inactives show max response, negative = inhibition, actives largely listed as inhibitors;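 further: strand separation dequenches TAMRA so unwinding raises red fluorescence; series mostly up to about 69 µM; on the % scale 0 is the no-effect control and ±100 the full control effect; nearly all actives have a fitted effect of over 45% in size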
# RECQ1 inh conf: confirmation of human RECQ1 helicase inhibitors; shares compounds with RECQ1 inh-1; Potency, µM (series often up to 229 µM), inactives show at the top dose activity change, negative = inhibition, most hits filed as inhibitors; actives 28% (n = 610); RECQ1 helicase DNA unwinding, fluorescence; further: on the % scale 0 is the no-effect control and ±100 the full control effect; nearly all actives have a fitted effect of over 45% in size
# ADP FP counter: displaces ADP in a fluorescence polarization counter-screen for RECQ1 hits; shares compounds with RECQ1 inh-1; ADP fluorescence polarization displacement counterscreen; Potency, µM (doses to about 228 µM), without a hit: at the top dose activity change, negative = inhibition, usual class: inhibitors; actives 27% (n = 530); further: on the % scale 0 is the no-effect control and ±100 the full control effect; nearly all actives have a fitted effect of over 45% in size
# RECQ1 inh-2: blocks human RECQ1 DNA unwinding. shares compounds with RECQ1 inh-1. recombinant RECQ1 DNA unwinding, red fluorescence. Potency, µM (series often up to 119 µM), for the others: at the top dose activity, negative = inhibition, most hits filed as inhibitors. actives 15% (n = 1,100). AID 504841; further: on the % scale 0 is the no-effect control and ±100 the full control effect; nearly all actives have a fitted effect of over 50% in size
# WRN helicase inh-2: confirmation of human WRN helicase inhibitors | shares compounds with WRN helicase inh-1 | WRN helicase DNA unwinding, fluorescence kinetic | Potency, µM (highest dose often 57.1 µM), inactives show at the highest dose activity, negative = inhibition, usual class: inhibitors | actives 63% (n = 610) | AID 720497; further: nearly all actives have a fitted effect of over 65% in size
# TO displacement: binds DNA, flagged in WRN inhibitor counterscreen; shares compounds with WRN helicase inh-1; thiazole orange DNA binding displacement, fluorescence; Potency, µM (series often up to 57.1 µM), without a hit: at the highest dose activity change, negative = inhibition, actives largely listed as inhibitors; actives 10% (n = 610); AID 720499;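 further: drop in dye fluorescence marks compound binding to DNA; on the % scale 0 is the no-effect control and ±100 the full control effect; nearly all actives have a fitted effect of over 60% in size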
# BLM helicase inh-2: BLM helicase inhibition, WRN selectivity check. actives 60% (n = 610). Recombinant BLM helicase DNA unwinding, red fluorescence. Potency, µM (series often up to 57.1 µM), inactives show at the top dose activity change, negative = inhibition, most hits filed as inhibitors. AID 720503. shares compounds with WRN helicase inh-1; further: nearly all actives have a fitted effect of over 60% in size
# * = called active by the depositor; ? = inconclusive; . = no result given; ! = not confirmed by another sample; [ ] = remark or other dose. The call rests on the fitted dose curve; in most records, active means well fitted curve in the direction sought with a large enough effect; inconclusive means small, poorly fitted or top-dose-only effect, or another doubt; inactive means no such curve, though single readings can be large; an effect the other way counts as inactive or inconclusive. Potency means the concentration at half of the fitted maximal effect.
SMILES,APE1 inh-1,WRN helicase inh-1,BLM helicase inh-1,L3MBTL1 inh,RECQ1 inh-1,RECQ1 inh conf,ADP FP counter,others
ClC1=C(Cl)C2(Cl)C3C(Cl)C(Cl)CC3C1(Cl)C2(Cl)Cl (stereo not drawn),3%,.,.,.,1%,.,.,
Cc1ccc(CSc2n[nH]c(N)n2)cc1,11%,3%,-8%,-6%,28µM*,.,.,RECQ1 inh-2=-6%
C[C@]12C=CC(=O)C=C1CC[C@@H]1[C@@H]2CC[C@]2(C)OC(=O)CC[C@@H]12,19%,.,.,.,.,.,.,
C[C@@H](N)[C@@H](O)c1ccc(O)c(O)c1,.,.,1%,.,2.5µM*,26%,?,APE1 dye cs=5%[57.1 µM];EndoIV counter=53%[57.1 µM];APE1 inh-2=2%;APE1 FP=-2%[57.1 µM]
C[C@H](N)[C@H](O)c1ccc(O)c(O)c1,0.79µM*,.,-18%[21.4 µM],.,1.8µM*,28%[69.1 µM],11µM*,APE1 dye cs=3%;EndoIV counter=27%;APE1 inh-2=6%[24.4 µM];APE1 FP=-16%
C[C@@H]1Cc2c(Cl)cc(C(=O)N[C@H](Cc3ccccc3)C(=O)O)c(O)c2C(=O)O1,-2%,.,2%,.,-9%,.,.,
Cc1cccn2c(=O)c(C=Nc3ccccc3)c(NCc3ccco3)nc12,?,-35%,0%,-5%,?,.,.,RECQ1 inh-2=12%
O=c1c(O)c(-c2ccc(O)c(O)c2)oc2cc(O)cc(O)c12,1.3µM*!,?,-14%,.,1.8µM*!,?,13µM*,EndoIV counter=-63%[57.1 µM];APE1 inh-2=-37%;WRN helicase inh-2=1.2µM*;TO displacement=?;BLM helicase inh-2=1.1µM*
COc1ccc(CN2C(=O)NC(=O)/C(=C/c3ccoc3)C2=O)cc1,8.9µM*,40µM*,-20%,?,?,.,.,APE1 dye cs=0%;EndoIV counter=-9%;APE1 inh-2=4µM*;APE1 FP=?;WRN helicase inh-2=7.6µM*;TO displacement=-3%;BLM helicase inh-2=2.4µM*
CC(C)CC(=O)Nc1ccc(C(=O)Cn2c(=O)oc3ccccc32)cc1,?,4%,-12%,?,-4%,.,.,APE1 dye cs=-8%;EndoIV counter=-4%;APE1 inh-2=?;APE1 FP=4%
CN(C)NC(=O)CCC(=O)O,14%,.,.,.,-18%,.,.,
OC[C@@H](O)[C@H]1O[C@@H]2O[C@H](C(Cl)(Cl)Cl)O[C@@H]2[C@H]1O,-6%,.,.,.,.,.,.,
CC(=O)Nc1ccc(N=Cc2c(O)n(Cc3ccco3)c(=O)[nH]c2=O)cc1,?,?,?,-15%,?,.,.,APE1 inh-2=-26%;RECQ1 inh-2=?
Cc1cc2c(C(C)C)c(O)c(O)c(C=O)c2c(O)c1-c1c(C)cc2c(C(C)C)c(O)c(O)c(C=O)c2c1O,25µM*!,.,28µM*!,?,14µM*!,22µM*,14µM*,
O=C1NC(=O)C(=Cc2cc3c(cc2[N+](=O)[O-])OCO3)C(=O)N1,?,71µM*,-8%,-5%,3%,.,.,
Cc1ccc([N+](=O)[O-])cc1C,16%,.,.,.,3%,.,.,
COC(=O)C1(O)CC2OC1(C)n1c3ccccc3c3c4c(c5c6ccccc6n2c5c31)C(=O)NC4 (stereo not drawn),-6%[12.4 µM],.,3%[12.4 µM],.,-5%[11.5 µM],.,.,
O=c1c2ccccc2nc(/C=C/c2cccnc2)n1Cc1ccccc1,?,32µM*,-6%,6.3µM*,-7%,.,.,APE1 inh-2=28µM*;WRN helicase inh-2=-7%;TO displacement=-9%;BLM helicase inh-2=-29%
C=CCn1c(O)c(/C(CC)=N/NC(=S)Nc2ccccc2)c(=O)[nH]c1=O,?,-9%,-2%,0%,-12%,.,.,APE1 inh-2=?
CCCCn1c(NS(=O)(=O)c2ccccc2)c(C(=O)OCC)c2nc3ccccc3nc21,3%,-35%,1.4µM*,4.5µM*,-3%,.,.,BLM inh=-10%
CCN(CC)C(=O)c1ccc2c(c1)C1C(Cl)C(Sc3ccccc3[N+](=O)[O-])CC1C(C(=O)O)N2 (stereo not drawn),-11%,-27%,-25%,14µM*,-22%,?,126µM*,
C[C@H]1CC[C@]2(NC1)O[C@H]1C[C@H]3[C@@H]4CC[C@H]5C[C@@H](O[C@@H]6O[C@H](CO)[C@H](O[C@@H]7O[C@H](CO)[C@@H](O)[C@H](O[C@@H]8OC[C@@H](O)[C@H](O)[C@H]8O)[C@H]7O[C@@H]7O[C@H](CO)[C@@H](O)[C@H](O)[C@H]7O)[C@H](O)[C@H]6O)CC[C@]5(C)[C@H]4CC[C@]3(C)[C@H]1[C@@H]2C,-3%,.,.,.,.,.,.,
Oc1cc(Cl)cc(Cl)c1,-1%,.,.,.,-4%,.,.,
O=C1NC(=O)N(Cc2ccccc2)C(=O)/C1=C\c1ccco1,?,32µM*,?,?,?,.,.,
CNC(C)Cc1ccc(OC)cc1 (stereo not drawn),-4%,.,-10%,.,-12%,.,.,
CCc1ccc(N2C(=O)NC(=O)/C(=C\C=C\c3ccco3)C2=O)cc1,?,?,-1%,.,8.9µM*,?,50µM*,

# Source: PubChem
